Experimental findings from PubChem BioAssay (NCI) are described below.

Common to all, as to experiment: NCI-60 one-dose screen, 48 h (100 = growth as untreated, 0 = no growth, -100 = all killed)
One assay relates to SK-MEL-2 melanoma. The following applies: 10 µM unless noted.
In another assay the test system is SN12C renal. The following applies: 10 µM unless noted.
The subject of a further assay is UO-31 renal. The following applies: 10 µM unless noted.
The next assay concerns TK-10 renal. As to conditions: 10 µM unless noted.
The next assay deals with ACHN renal. As to conditions: 10 µM unless noted.
In a further assay the test system is CAKI-1 renal. As to conditions: 10 µM unless noted.
The test system of a further assay is A498 renal. As to conditions: 10 µM unless noted.
A further assay relates to CCRF-CEM leukemia. As to conditions: 10 µM unless noted.
A further assay has as its system MOLT-4 leukemia. As to conditions: 10 µM unless noted.
For the next assay, the system named is RPMI-8226 leukemia. The following applies: 10 µM unless noted.
In another assay the test system is OVCAR-8 ovarian. As to conditions: 10 µM unless noted.
The test system of the next assay is OVCAR-5 ovarian. As to conditions: 10 µM unless noted.
The next assay relates to OVCAR-4 ovarian. As to conditions: 10 µM unless noted.
The subject of another assay is SK-OV-3 ovarian. As to conditions: 10 µM unless noted.
A further assay relates to IGROV1 ovarian. The following applies: 10 µM unless noted.
A further assay deals with OVCAR-3 ovarian. As to conditions: 10 µM unless noted.
Another assay deals with HS 578T breast. As to conditions: 10 µM.
The test system of the next assay is NCI/ADR-RES ovarian. As to conditions: 10 µM unless noted.
For the next assay, the system named is SR leukemia. As to conditions: 10 µM unless noted.

The panel holds about 83,000 compounds, 20% with a hit somewhere; the sample as a whole holds those more often.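 How to read the values: 0–100, growth inhibition (40 = 60% inhibited); 0, no net growth; -100 to 0, cell death (-40 = 40% of starting cells died; -100 = all dead).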 Values without a mark were called inactive. The source made the active and inactive calls. Rule for the calls: active = growth percent below 10; inactive = the rest.

`CC1=C(C(=O)Nc2ccc(F)cc2)C(c2ccccc2)C2=C(CC(C)(C)CC2=O)N1` (stereo unspecified): the growth with SK-MEL-2 melanoma was 89.4%; in the assay with SN12C renal it was 70.1%; in the assay on UO-31 renal it was 60.1%; in the assay on TK-10 renal it was 104%; in the assay on ACHN renal, 82.7%; in the assay on CAKI-1 renal it was 64.3%. The growth in the assay with A498 renal is 47.1%; with CCRF-CEM leukemia, 62.3%; with MOLT-4 leukemia, 62.9%; in the assay on RPMI-8226 leukemia, 41.3%; in the assay on OVCAR-8 ovarian, 73.3%; in the assay on OVCAR-5 ovarian it was 90.7%. The growth with OVCAR-4 ovarian was 58.7%; in the assay with SK-OV-3 ovarian, 97.2%; with IGROV1 ovarian, 84.3%; in the assay on OVCAR-3 ovarian, 70%; in the assay with HS 578T breast it was 82.5%; in the assay with NCI/ADR-RES ovarian it was 79.7%.
For the compound `CCCCCCCCCCCCCCC(C(=O)OCC)C(=O)OCC`, the growth in the assay on SK-MEL-2 melanoma was 112%; in the assay on SN12C renal, 101%; in the assay with UO-31 renal, 93%; in the assay with TK-10 renal it was 117%; with ACHN renal it was 98.3%; in the assay on CAKI-1 renal, 90.8%. The growth in the assay with A498 renal was 105%; in the assay on MOLT-4 leukemia it was 109%; in the assay on SR leukemia, 116%; in the assay on RPMI-8226 leukemia it was 104%; with OVCAR-8 ovarian, 103%; in the assay with OVCAR-5 ovarian, 103%. Moreover, the growth with OVCAR-4 ovarian was 109%; in the assay on SK-OV-3 ovarian, 112%; with IGROV1 ovarian, 103%; in the assay with OVCAR-3 ovarian it was 110%; in the assay on NCI/ADR-RES ovarian, 104%.
Regarding `COc1cc(-c2nc(-c3nc4cc(C(=O)c5ccccc5)ccc4[nH]3)cc3c2[nH]c2ccccc23)cc(OC)c1OC`, the growth is 87.3% with SK-MEL-2 melanoma; 89.5% in the assay on SN12C renal; 73.2% in the assay on UO-31 renal; 106% in the assay on TK-10 renal; 87.2% in the assay with ACHN renal; 84% in the assay with CAKI-1 renal. The growth with A498 renal was 105%; in the assay with CCRF-CEM leukemia, 57.2%; in the assay on MOLT-4 leukemia it was 63%; in the assay with SR leukemia, 81.6%; in the assay on RPMI-8226 leukemia, 42%; with OVCAR-8 ovarian it was 67.4%. The growth was 96.8% with OVCAR-4 ovarian; 146% in the assay with SK-OV-3 ovarian; 107% with IGROV1 ovarian; 101% with OVCAR-3 ovarian; 88.7% with NCI/ADR-RES ovarian.
`CCn1c(CN2CCN(Cc3ccccc3)CC2)nc2cc(NC(=O)c3cccs3)ccc21`: the growth with SK-MEL-2 melanoma is -50.1% (active); in the assay on SN12C renal, -87.6% (active); in the assay on UO-31 renal it was -96.7% (active); with TK-10 renal, -94.1% (active); with ACHN renal it was -79.2% (active); in the assay on CAKI-1 renal it was -92.5% (active). Further, the growth in the assay on A498 renal was -91.6% (active); in the assay with CCRF-CEM leukemia, -39.2% (active); in the assay on MOLT-4 leukemia, -11.3% (active); in the assay with SR leukemia it was -9.71% (active); in the assay on RPMI-8226 leukemia, -27.6% (active); in the assay with OVCAR-8 ovarian, -61.8% (active). The growth in the assay on OVCAR-5 ovarian is 4.74% (active); with OVCAR-4 ovarian, -51.2% (active); in the assay on IGROV1 ovarian, -83% (active); in the assay on OVCAR-3 ovarian it was -94.5% (active); with HS 578T breast, -25.3% (active).
For `COc1cccc(NC(=O)c2c(-c3ccccc3)c(-c3ccccc3)n[nH]c2=O)c1`, the growth with SK-MEL-2 melanoma is 134%; in the assay with SN12C renal, 96.7%; in the assay with UO-31 renal, 86.7%; in the assay with TK-10 renal, 120%; with ACHN renal, 94%; with CAKI-1 renal it was 86.9%. The growth in the assay on A498 renal was 96.9%; in the assay on MOLT-4 leukemia it was 67.8%; with SR leukemia it was 88.3%; in the assay on RPMI-8226 leukemia, 86.1%; in the assay on OVCAR-8 ovarian it was 103%; with OVCAR-5 ovarian it was 97.8%. Further, the growth with OVCAR-4 ovarian was 86%; with SK-OV-3 ovarian, 99.5%; in the assay on IGROV1 ovarian it was 105%; in the assay on OVCAR-3 ovarian, 107%.
In the case of `CCc1ccc(-c2ccc(NC3CCCCCC3)nn2)cc1S(N)(=O)=O`, the growth is 99.3% in the assay with SK-MEL-2 melanoma; 101% in the assay with SN12C renal; 102% in the assay with UO-31 renal; 93.4% with TK-10 renal; 96.1% with ACHN renal; 96.6% in the assay with CAKI-1 renal. For the same compound, the growth was 107% in the assay with A498 renal; 91.7% in the assay on MOLT-4 leukemia; 103% with SR leukemia; 99.4% with RPMI-8226 leukemia; 102% with OVCAR-8 ovarian; 97.5% in the assay with OVCAR-5 ovarian. The growth is 102% with OVCAR-4 ovarian, 105% in the assay on SK-OV-3 ovarian, 110% in the assay on IGROV1 ovarian and 117% with OVCAR-3 ovarian.
`CC(C)COC(=O)NC(C)(C)C`: the growth with SK-MEL-2 melanoma was 93.1%; with SN12C renal, 110%; in the assay on UO-31 renal, 95.6%; in the assay with TK-10 renal, 104%; in the assay on ACHN renal, 104%; with CAKI-1 renal, 96.4%. In addition, the growth in the assay on A498 renal was 120%; in the assay with MOLT-4 leukemia, 85.4%; in the assay on SR leukemia, 91.5%; in the assay on RPMI-8226 leukemia, 103%; with OVCAR-8 ovarian, 103%; in the assay with OVCAR-5 ovarian it was 97.9%. For the same compound, the growth was 106% with OVCAR-4 ovarian, 103% in the assay on SK-OV-3 ovarian, 105% with OVCAR-3 ovarian and 106% in the assay on NCI/ADR-RES ovarian.
Turning to `CSC1=NC(=Nc2c(C)cccc2C)C2(CCC(C(C)(C)C)CC2)N1c1ccc(Cl)cc1` (stereo unspecified), the growth was 49.9% in the assay on SK-MEL-2 melanoma; 42.1% with SN12C renal; 34.8% in the assay on UO-31 renal; 61.3% in the assay with TK-10 renal; 34.5% with ACHN renal; 12% in the assay on CAKI-1 renal. The growth is 71.5% in the assay on A498 renal; 36.9% in the assay with CCRF-CEM leukemia; 23.5% with MOLT-4 leukemia; 26% in the assay with SR leukemia; 51.5% in the assay with RPMI-8226 leukemia; 31.6% in the assay with OVCAR-8 ovarian. Besides, the growth in the assay on OVCAR-5 ovarian was 72.1%; in the assay with OVCAR-4 ovarian it was 60%; in the assay on IGROV1 ovarian, 55.4%; in the assay with OVCAR-3 ovarian, 55.3%; with HS 578T breast it was 65.9%.
On to `Cc1cc(N=Nc2ccc(-c3ccc(N=Nc4ccc(O)c(C(=O)O)c4)cc3)cc2)c(N)c(N=Nc2ccc(C(=O)O)cc2)c1N`, for which the growth in the assay on SK-MEL-2 melanoma was 91.8%; in the assay with SN12C renal, 91%; with UO-31 renal, 76.9%; with TK-10 renal, 134%; in the assay with ACHN renal, 80.3%; in the assay on CAKI-1 renal, 86%. Besides, the growth in the assay with A498 renal was 101%; with MOLT-4 leukemia, 90.1%; with SR leukemia, 75.9%; in the assay on RPMI-8226 leukemia, 67.1%; in the assay with OVCAR-8 ovarian, 90.8%; in the assay with OVCAR-5 ovarian, 100%. The growth with OVCAR-4 ovarian was 97.1%; with SK-OV-3 ovarian it was 103%; in the assay with IGROV1 ovarian, 83.3%; with OVCAR-3 ovarian, 93.1%; in the assay on NCI/ADR-RES ovarian it was 97.7%.
